Screening data from PubChem BioAssay.
The list is a sample of the results.
aSyn UTR act = Activators via SNCA 5'UTR binding, MLPCN; alpha-synuclein 5'UTR reporter, activators screen; activity score, % (tested at 7.5 µM), hits read low; 300,000 compounds, 7.1% hits; AID 1814; in the data active = activity score below about -60%
Starred values were filed as active, the others as inactive.

SMILES	aSyn UTR act
O=C(Nc1nnc(-c2cccc(F)c2)s1)Nc1ccccc1F	-98.1*
O=C1CC(/C=C/c2ccncc2)=Nc2ccccc2N1	-65.3*
CC(=O)NC(c1ccc(C)cc1)c1cc(Cl)c2cccnc2c1O (configuration not stated)	59.9
O=C(NCc1ccc(Cl)cc1Cl)Nc1ccccc1	-91.4*
Cc1nc(SCc2ccc(OCCC(C)C)cc2)n[nH]1	-70.5*
Cc1cccc(C(=O)O/N=C/c2c(N3CCOCC3)n(C)c3ccccc23)c1	71.7
COc1ccc(C2c3ccc4ccccc4c3Oc3ncn(CCN4CCOCC4)c(=N)c32)cc1OC (configuration not stated)	105.4
CNc1c(N)c(=O)oc2ccccc12	-74.2*
COc1cccc(-c2ccc(C#N)c(OC(=O)c3c(Cl)cccc3Cl)n2)c1	-74.1*
CCn1c(C)nc2cc(C(=O)NNC(=S)Nc3ccccc3OC)ccc21	-73.7*
COc1cccc(-c2nnc3sc(-c4ccccn4)nn23)c1	-103.4*
Cc1ccc2oc(Nc3nc(C)c(C)c(C)n3)nc2c1	-99.4*
CNc1nnc(CSc2nc3ccccc3s2)s1	-87.8*
O=C(Nc1ccc(N2CCCCC2)cc1)c1ccc2ccccc2n1	-173.5*
O=C(Nc1cccc(F)c1)c1ccc(CSc2ccccc2)o1	-121.3*
NC(=O)c1c(NC(=S)Nc2ccccc2)sc2c1CCCC2	-67.1*
Cc1ccc(-c2nc(N/N=C/c3cccnc3)c3ccccc3n2)cc1	-258.4*
O=c1oc2ccccc2c(Nc2ccc3ccccc3c2)c1[N+](=O)[O-]	-94.2*
CC(C)Cc1cc(C(=O)NCc2ccco2)no1	-92.1*
COc1ccc(C(=S)Nc2ccc(C)cc2)cc1	-153.3*
C/C(=N\NC(=O)c1ccc(Cl)cc1)c1cccnc1	-91.6*
COc1ccc(N=c2sc3ccccc3n2C)cc1	-172.2*
CCOc1ccc(/C=C2\SC(=S)N(CCCC(=O)NCCCN3CCOCC3)C2=O)cc1	84.4
Cc1ccc2nc(NC(=O)CCCC(=O)O)sc2c1	102.2
c1ccc2c(c1)NC1(CCCCC1)n1c-2nc2ccccc21	-125.9*
SMILES	aSyn UTR act
C/C(=N/OCc1ccc(Br)cc1)c1ccccn1	-122.7*
Cc1cc2nc(-c3ccc(SCC(=O)N4CCN(C(=O)c5ccco5)CC4)nc3)[nH]c2cc1C	-87.6*
COc1ccc(OC)c(-c2cc(C3CCN(c4cc(Cl)nc(N)n4)CC3)[nH]n2)c1	61.0
CCOc1ccccc1NC(=O)c1nc(S(=O)(=O)Cc2cccc(C)c2)ncc1Cl	88.0
COC(=O)c1sccc1-c1ccc(C(=O)Nc2ccccc2)o1	-115.1*
C=CCc1cccc2cc(C(=O)Nc3ccc(F)cc3)c(=O)oc12	-128.3*
CC(C)c1nnc(NC(=O)c2cc3ccccc3o2)s1	-135.1*
CCCCN(CC)CCNC(=O)c1cc2c(=O)n(C)c3ccccc3c2s1	-67.2*
Clc1ccsc1-c1ccnc(-n2cccc2)n1	-62.2*
O=c1oc2cc(Cl)ccc2n1CSc1nc2ccccc2s1	-164.7*
Cc1ccc(NC(=O)/C(Cl)=C\c2ccccc2)cc1	-105.2*
CC(C)N1C(=O)CC(Nc2ccc(N3CCOCC3)cc2)C1=O (configuration not stated)	-145.0*
O=C(N/N=C/c1ccc(Br)o1)c1ccc2c(c1)OCCO2	-122.8*
CC(C)(C)c1ccc(C(=O)NCC(=O)OCC(=O)Nc2nc(-c3ccc(F)cc3)cs2)cc1	-174.9*
O=C(COC(=O)c1ccccc1-n1cnnn1)c1ccc(F)cc1	-145.2*
NC(=S)N/N=C/c1ccc(C23CC4CC(CC(C4)C2)C3)cc1	-309.8*
CC(C)N1CC(O)=C(c2nc3ccccc3[nH]2)C1=N	-74.2*
O=C(CCl)Nc1ccc(N=Nc2ccccc2)cc1	-63.1*
O=C(/C=C/c1ccc2c(c1)OCO2)Nc1nc(-c2ccc(F)cc2)cs1	-61.9*
O=C(CSc1nnc(-c2cccnc2)o1)Nc1ccc(Cl)cc1	-62.4*
CC(=O)[C@]1(O)Cc2c(O)c3c(c(O)c2[C@@H](O[C@H]2C[C@H](N)[C@H](O)[C@H](C)O2)C1)C(=O)c1ccccc1C3=O	110.1
CC(=O)N1N=C(c2ccc(C)cc2)CC1c1ccc2c(c1)OCO2 (configuration not stated)	-132.9*
CCOc1ccc(C(=O)O/N=C(\N)c2ccccn2)cc1OCC	-102.6*
COC(=O)c1c(C)[nH]c(C(=O)/C=C/c2ccccc2)c1C	-107.3*
C=CCNc1nc(-c2ccc3c(c2)OCCO3)cs1	-133.7*
SMILES	aSyn UTR act
O=C(O)c1ccc(/C=N\Nc2ccccn2)cc1	-78.8*
O=C1Nc2ccccc2S/C1=C/Nc1cccc(Cl)c1	-202.5*
CC1(C)Cc2nc3sc(C(=O)NCCCO)c(N)c3cc2CS1	-92.3*
Cc1cccc(-n2nc3c(c2NC(=O)C2CC2)CS(=O)(=O)C3)c1C	-85.1*
COC(=O)Cc1ccc2oc(-c3cccnc3)nc2c1	-63.5*
COc1cc(NC(=O)N2CCNC2=O)cc(C(=O)Nc2cccc(C(F)(F)F)c2)c1	67.6
COc1cccc(Nc2ncnc3sc(C)cc23)c1	-126.2*
C/C=C/C(=O)OCC(=O)Nc1nc2ccc(C)cc2s1	-74.3*
Cc1ccc(-c2ccc(SCC(=O)NCC3CCCO3)nn2)cc1 (configuration not stated)	-84.8*
Cc1ccc2nc(NC(=O)CCn3cccc3)sc2c1	-115.4*
Cc1ccc(NC(=O)c2c(C)nn(-c3ccccc3)c2Cl)cc1	-81.4*
CN(C)c1ccc(Nc2nc(N)c3ccccc3n2)cc1	109.1
